Experimental data reported in publication PMC5349851, “Combinatorial bZIP dimers display complex DNA-binding specificity landscapes”.

Legend:
Assay in all cases: SELEX-seq (CSI, HT-SELEX, round 3); SELEX-seq: 1x PBS (10 mM phosphate, 137 mM NaCl, 2.7 mM KCl) pH 7.6, 2.5 mM DTT, 50 ng/ul poly dI-dC, 0.1% BSA, 50 nM biotinylated bZIP (1:3 with partner for heterodimers), 100 nM library, room temperature, 1 h, 3 rounds; high values mean tight binding
Conditions in all cases: protein: recombinant;recombinant; copies: 1;1; dsDNA, one strand shown
FOS;MAFB = FOS;MAFB (Homo sapiens;Homo sapiens, UniProt P01100;Q9Y5Q3 128-201;212-305, |)
Chain of FOS;MAFB (P01100 other isoform, or with tags, fused parts or gaps |, chain 1 of 2): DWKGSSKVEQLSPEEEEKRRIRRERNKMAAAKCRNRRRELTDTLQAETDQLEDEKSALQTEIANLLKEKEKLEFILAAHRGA
Chain of FOS;MAFB (Q9Y5Q3 other isoform, or with tags, fused parts or gaps |, chain 2 of 2): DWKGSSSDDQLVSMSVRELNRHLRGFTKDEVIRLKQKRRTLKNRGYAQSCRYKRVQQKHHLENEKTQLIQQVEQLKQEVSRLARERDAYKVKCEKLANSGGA

FOS;BATF2 = FOS;BATF2 (Homo sapiens;Homo sapiens, UniProt P01100;Q8N1L9 128-201;8-85, |)
Chain of FOS;BATF2 (P01100 other isoform, or with tags, fused parts or gaps |): as the sequence (P01100 other isoform, or with tags, fused parts or gaps |, chain 1 of 2) above

FOS;CREB3 = FOS;CREB3 (Homo sapiens;Homo sapiens, UniProt P01100;O43889 128-201;141-221, |)
Chain of FOS;CREB3 (P01100 other isoform, or with tags, fused parts or gaps |, chain 1 of 2): as above
Chain of FOS;CREB3 (O43889 other isoform, or with tags, fused parts or gaps |, chain 2 of 2): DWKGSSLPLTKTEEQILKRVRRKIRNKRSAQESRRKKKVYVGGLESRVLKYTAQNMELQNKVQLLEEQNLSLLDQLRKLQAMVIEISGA

ATF5;CEBPE = target: T1, ATF5;CEBPE (Homo sapiens;Homo sapiens, UniProt Q9Y2D1;Q15744 199-275;195-267, |)
T1 sequence 1: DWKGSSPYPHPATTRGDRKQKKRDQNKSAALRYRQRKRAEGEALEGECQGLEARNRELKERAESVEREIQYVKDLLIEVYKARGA
T1 sequence 2: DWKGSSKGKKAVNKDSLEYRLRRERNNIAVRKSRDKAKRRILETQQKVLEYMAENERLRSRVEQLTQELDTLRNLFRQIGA

ATF5;JUNB = target: T2, ATF5;JUNB (Homo sapiens;Homo sapiens, UniProt Q9Y2D1;P17275 199-275;259-332, |)
T2 sequence 1: T1 sequence 1
T2 sequence 2: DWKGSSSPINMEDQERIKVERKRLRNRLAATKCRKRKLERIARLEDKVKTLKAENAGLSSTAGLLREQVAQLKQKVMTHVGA

ATF5;BATF = target: T3, ATF5;BATF (Homo sapiens;Homo sapiens, UniProt Q9Y2D1;Q16520 199-275;17-90, |)
T3 sequence 1: T1 sequence 1
T3 sequence 2: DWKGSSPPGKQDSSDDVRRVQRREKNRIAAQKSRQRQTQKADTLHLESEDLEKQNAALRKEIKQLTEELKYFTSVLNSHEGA

ATF5;FOS = ATF5;FOS (Homo sapiens;Homo sapiens, UniProt Q9Y2D1;P01100 199-275;128-201, |)
Chain of ATF5;FOS (P01100 other isoform, or with tags, fused parts or gaps |): as the sequence (P01100 other isoform, or with tags, fused parts or gaps |, chain 1 of 2) above

ATF5;CREB3L1 = target: T4, ATF5;CREB3L1 (Homo sapiens;Homo sapiens, UniProt Q9Y2D1;Q96BA8 199-275;281-358, |)
T4 sequence 1: T1 sequence 1
T4 sequence 2: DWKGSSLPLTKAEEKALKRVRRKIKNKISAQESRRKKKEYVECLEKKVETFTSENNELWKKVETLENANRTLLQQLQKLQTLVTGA

FOS;NFE2L1 = FOS;NFE2L1 (Homo sapiens;Homo sapiens, UniProt P01100;Q14494 128-201;609-725, |)
Chain of FOS;NFE2L1 (P01100 other isoform, or with tags, fused parts or gaps |, chain 1 of 2): as the sequence (P01100 other isoform, or with tags, fused parts or gaps |, chain 1 of 2) above
Chain of FOS;NFE2L1 (Q14494 other isoform, or with tags, fused parts or gaps |, chain 2 of 2): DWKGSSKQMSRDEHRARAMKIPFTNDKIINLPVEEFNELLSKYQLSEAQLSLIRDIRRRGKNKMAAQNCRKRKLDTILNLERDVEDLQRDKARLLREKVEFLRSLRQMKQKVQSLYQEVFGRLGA

FOS;CREB3L3 = FOS;CREB3L3 (Homo sapiens;Homo sapiens, UniProt P01100;Q68CJ9 128-201;234-311, |)
Chain of FOS;CREB3L3 (P01100 other isoform, or with tags, fused parts or gaps |, chain 1 of 2): as the sequence (P01100 other isoform, or with tags, fused parts or gaps |, chain 1 of 2) above
Chain of FOS;CREB3L3 (Q68CJ9 other isoform, or with tags, fused parts or gaps |, chain 2 of 2): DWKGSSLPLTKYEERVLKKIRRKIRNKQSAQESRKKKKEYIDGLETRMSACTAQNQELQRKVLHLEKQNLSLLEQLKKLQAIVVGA

Sequence	binding signal (FOS;MAFB)	binding signal (FOS;BATF2)	binding signal (FOS;CREB3)	binding signal (ATF5;CEBPE)	binding signal (ATF5;JUNB)	binding signal (ATF5;BATF)	binding signal (ATF5;FOS)	binding signal (ATF5;CREB3L1)	binding signal (FOS;NFE2L1)	binding signal (FOS;CREB3L3)
CCTGACGTCA	0.0128 relative CSI intensity (max = 1)	0.00375 relative CSI intensity (max = 1)	0.0122 relative CSI intensity (max = 1)	0.073 relative CSI intensity (max = 1)	0.0543 relative CSI intensity (max = 1)	0.0188 relative CSI intensity (max = 1)	0.0125 relative CSI intensity (max = 1)	0.00567 relative CSI intensity (max = 1)		
ATGACGCAAT	0.0613 relative CSI intensity (max = 1)	0.00476 relative CSI intensity (max = 1)	0.0275 relative CSI intensity (max = 1)	0.245 relative CSI intensity (max = 1)	0.00597 relative CSI intensity (max = 1)	0.00602 relative CSI intensity (max = 1)	0.024 relative CSI intensity (max = 1)		0.49 relative CSI intensity (max = 1)	0.00168 relative CSI intensity (max = 1)
ATGACGTCAT	0.278 relative CSI intensity (max = 1)	1 relative CSI intensity (max = 1)	1 relative CSI intensity (max = 1)	0.364 relative CSI intensity (max = 1)	1 relative CSI intensity (max = 1)	0.864 relative CSI intensity (max = 1)	1 relative CSI intensity (max = 1)	1 relative CSI intensity (max = 1)	0.472 relative CSI intensity (max = 1)	0.751 relative CSI intensity (max = 1)
ATGACGTAAT	0.0637 relative CSI intensity (max = 1)	0.0531 relative CSI intensity (max = 1)		0.189 relative CSI intensity (max = 1)	0.0445 relative CSI intensity (max = 1)	0.0375 relative CSI intensity (max = 1)	0.00734 relative CSI intensity (max = 1)	0.00877 relative CSI intensity (max = 1)	0.12 relative CSI intensity (max = 1)	0.0238 relative CSI intensity (max = 1)
ATGATGCAAT	0.0246 relative CSI intensity (max = 1)		0.00378 relative CSI intensity (max = 1)	0.402 relative CSI intensity (max = 1)	0.00145 relative CSI intensity (max = 1)	0.00475 relative CSI intensity (max = 1)		0.00221 relative CSI intensity (max = 1)	0.174 relative CSI intensity (max = 1)	0.00314 relative CSI intensity (max = 1)
ATGACGGAAT	0.00352 relative CSI intensity (max = 1)		0.0131 relative CSI intensity (max = 1)	0.047 relative CSI intensity (max = 1)	0.00218 relative CSI intensity (max = 1)		0.0159 relative CSI intensity (max = 1)		0.00712 relative CSI intensity (max = 1)	0.00582 relative CSI intensity (max = 1)
